# L3MBTL1 block = L3MBTL1 (human) inhibition; AlphaScreen L3MBTL1–H3K9me1 peptide binding; Potency, µM (series often up to 57.1 µM), usual class: inhibitors; 230,000 tested, 0.66% active; note: nearly all actives have a fitted effect of over 60% in size
#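 Displacement of a biotinylated histone H3(1-15) peptide monomethylated at Lys9 (75 nM) from L3MBTL1 (50 nM) was measured by AlphaScreen after a 30 min room-temperature compound incubation; cefsulodin titration served as intraplate control.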
# JMJD2A Tudor inh = blocks the human JMJD2A Tudor domain | O75164 | AlphaScreen JMJD2A-Tudor / H3K4me3 peptide binding | Potency, µM (titrated, usually from 114 µM), most hits filed as inhibitors | 390,000 tested, 4.4% active; note: nearly all actives have a fitted effect of over 50% in size
# Target sequence (O75164 whole entry, looked up, the tested form may be a part): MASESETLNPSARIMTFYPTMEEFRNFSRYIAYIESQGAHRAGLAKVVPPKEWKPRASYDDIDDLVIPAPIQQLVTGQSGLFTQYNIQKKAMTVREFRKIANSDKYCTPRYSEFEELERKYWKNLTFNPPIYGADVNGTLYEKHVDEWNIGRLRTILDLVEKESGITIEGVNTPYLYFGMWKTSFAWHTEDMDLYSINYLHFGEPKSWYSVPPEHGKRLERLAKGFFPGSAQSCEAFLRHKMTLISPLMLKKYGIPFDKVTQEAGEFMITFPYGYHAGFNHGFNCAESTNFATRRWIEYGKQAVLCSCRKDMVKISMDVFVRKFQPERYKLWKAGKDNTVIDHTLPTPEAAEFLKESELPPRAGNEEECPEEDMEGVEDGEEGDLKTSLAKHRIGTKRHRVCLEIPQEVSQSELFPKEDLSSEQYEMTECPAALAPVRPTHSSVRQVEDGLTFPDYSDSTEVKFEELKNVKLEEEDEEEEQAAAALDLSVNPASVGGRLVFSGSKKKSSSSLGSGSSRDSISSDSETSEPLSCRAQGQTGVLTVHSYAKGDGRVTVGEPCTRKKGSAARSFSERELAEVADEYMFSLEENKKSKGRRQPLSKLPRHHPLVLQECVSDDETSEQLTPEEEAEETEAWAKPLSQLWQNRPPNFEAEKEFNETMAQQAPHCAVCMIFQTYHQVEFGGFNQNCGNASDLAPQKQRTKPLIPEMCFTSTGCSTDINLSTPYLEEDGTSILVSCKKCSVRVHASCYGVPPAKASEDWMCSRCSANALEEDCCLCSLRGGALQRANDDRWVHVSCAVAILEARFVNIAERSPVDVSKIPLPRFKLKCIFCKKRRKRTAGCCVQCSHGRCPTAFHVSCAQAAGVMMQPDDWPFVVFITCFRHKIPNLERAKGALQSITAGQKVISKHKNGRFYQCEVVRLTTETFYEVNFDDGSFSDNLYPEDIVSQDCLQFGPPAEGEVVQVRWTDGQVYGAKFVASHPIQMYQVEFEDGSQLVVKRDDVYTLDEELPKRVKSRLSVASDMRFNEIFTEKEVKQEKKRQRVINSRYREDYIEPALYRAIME
# PI5P4K alpha inh = inhibitors of human PI5P4K alpha; P48426; PI5P4Kalpha enzyme, ADP-Glo luminescence, 60 min; stronger effect = lower value; max response, %; 330,000 tested, 1.2% active; AID 652105; active = max response of -50% or lower; inconclusive = between -30% and -50%; inactive = -30% or higher; note: value at the top dose of about 77 µM
#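 ADP-Glo luminescence end-point read after a 60 min room-temperature kinase reaction of PI5P4Kalpha plus substrate, initiated with ATP at 5 microM final. Buffer: 0.038 M HEPES pH 7.4, EGTA, 0.1% CHAPS, 5% DMSO.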
# BAZ2B block = BAZ2B (human) inhibition. Q9UIF8. Potency, µM (titrated, usually from 114 µM), actives largely listed as inhibitors. 360,000 tested, 4.4% active. AlphaScreen BAZ2B-H3K14Ac peptide displacement; note: nearly all actives have a fitted effect of over 60% in size
#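 Inhibition is scored as reduced AlphaScreen emission. The BAZ2B/b-H3(5-23)K14Ac complex (50 nM each) in PBS pH 7.4, 0.01% Tween-20 meets compound (up to 110 uM) for 30 min at RT before bead addition.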
# HP1b binding inh = blocks HP1-beta chromodomain binding to methylated histone tails | 390,000 tested, 0.56% active | AlphaScreen HP1-beta / biotin-H3K9me3 peptide binding | Potency, µM (doses to about 114 µM), actives largely listed as inhibitors | AID 540317 | P83916; note: nearly all actives have a fitted effect of over 70% in size
#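 HP1-beta protein (50 nM final) preincubated 30 min at room temperature with biotinylated H3(1-18)K9me3 peptide (50 nM) in PBS pH 7.4, 0.01% Tween-20, then compound added for 30 min. AlphaScreen streptavidin donor/nickel chelate acceptor beads (10 ug/mL final), 30 min dark, luminescence read.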
# JMJD2E inh = inhibitors of human JMJD2E histone demethylase | B2RXH2 | JMJD2E catalytic domain, FDH-coupled NADH fluorescence (FDH is formaldehyde dehydrogenase) | Potency, µM (highest dose often 57.1 µM), actives largely listed as inhibitors | 230,000 tested, 1.6% active | AID 2147; active = well fitted inhibition curve with a large enough effect, not every such curve was filed as active; inconclusive = small, poorly fitted or top-dose-only effect, or another doubt; inactive = no such curve, though single readings can be large or run the other way; note: nearly all actives have a fitted effect of over 50% in size
# Numbers stand for hits; . = inactive; ? = inconclusive; / = no result given; [ ] = another dose, or the depositor's remark. A selection: hits, their analogues and other compounds. The true share with any hit is near 5.7%. Unless noted, calls come from the whole dose curve; as a rule, active = well fitted inhibition curve with a large enough effect; inconclusive = small, poorly fitted or top-dose-only effect; inactive = no such curve, though single readings can be large or run the other way.
SMILES,L3MBTL1 block,JMJD2A Tudor inh,PI5P4K alpha inh,BAZ2B block,HP1b binding inh,JMJD2E inh
CCn1cc(Cl)c(C(=O)Nc2cccc(C(F)(F)F)c2)n1,.,50µM,.,.,.,.
COc1ccc(C)cc1NC(=O)C1CCCN(S(=O)(=O)c2ccc3c(c2)oc(=O)n3C)C1 (configuration not stated),/,.,/,.,.,/
O=C(Nc1ccc(C(=O)O)cc1)/C(=C\c1ccc2c(c1)OCO2)NC(=O)c1ccc(Br)o1,/,44.7µM,.,.,.,.
CC(N1CCOC1=O)S(=O)(=O)c1ccccc1 (configuration not stated),/,.,.,50µM,.,?
CCCN1C(=O)/C(=C/c2ccc(C)o2)SC1=Nc1ccc(OCC)cc1,.,?,.,?,.,.
N#C/C(=N\Nc1ccccc1)C(=N)N1CCCCC1,/,.,.,?,.,.
Cc1cc(C)nc(Nc2cccc(C(F)(F)F)c2)n1,.,.,.,.,.,/
COc1ccc2ccccc2c1CNC(C)CCc1ccccc1 (configuration not stated),.,79.4µM,.,.,.,/
CCOc1cccc(=O)c2c(C)n(CC(=O)c3ccccc3)c(C)c12,?,.,?,.,79µM,.
CCN(c1ccccc1)S(=O)(=O)c1ccc(OC)c(NC(=O)CNCCc2ccccc2)c1,.,0.891µM,.,31.6µM,50.1µM,.
COc1ccc(NCC(=O)N/N=C/C=C/c2ccccc2[N+](=O)[O-])cc1,.,79µM,.,40µM,.,.
O=C(NCc1ccc(F)cc1)C1CCN(S(=O)(=O)c2cccc3nonc23)CC1,/,.,.,.,.,/
CC(C)NC(=O)C1CCC(Cn2c(=O)c3sccc3n(CC(=O)Nc3ccccc3)c2=O)CC1 (configuration not stated),/,.,/,.,.,/
COC(=O)c1cc(C)nc(Sc2ccccc2N)n1,.,45µM,?,.,?,?
CC[C@]12c3[nH]c4cc(-c5ccco5)ccc4c3CCN1C(=O)[C@@H](CC(=O)NCC13CC4CC(CC(C4)C1)C3)C[C@@H]2C(=O)N1CCN(C(=O)c2ccco2)CC1,.,.,-51,/,.,/
Oc1ccc(/C=N/Nc2ncnc3nc[nH]c23)cc1,/,.,-66,.,.,?
COc1ccc(NS(=O)(=O)c2ccc(N3CCCC3)c(NC(=S)Nc3cccc(C)c3C)c2)cc1,.,56µM,.,?,?,.
CN(CC(=O)Nc1ccc(Cl)cc1)C1CCCCC1,.,.,.,.,.,/
COC/C=C/c1cc(F)c(S(=O)(=O)N2CCN(S(=O)(=O)c3ccc4c(c3)OCCO4)CC2)cc1F,/,.,/,/,/,/
CCOC(=O)c1c(C)[nH]sc1=S,.,25µM,.,.,?,?
CN(C)c1ccc(C(CNS(=O)(=O)c2ccccc2)N2CCc3ccccc32)cc1 (configuration not stated),/,13µM,/,22µM,?,/
O=C(O)C1Nc2c(C(F)(F)F)ccc(Cl)c2C2C=CCC12 (configuration not stated),/,.,.,?,.,/
CC1=NN(CCC#N)C(=O)/C1=C/c1ccc(N(C)C)cc1,.,.,.,/,?,.
O=c1cc(-c2ccccc2O)oc2ccc3ccccc3c12,/,/,/,/,/,.
Cc1ccc(Sc2ccc(N3CCCC(C(=O)Nc4ccc(Br)cc4)C3)nn2)cc1 (configuration not stated),/,.,/,.,.,/
SMILES,L3MBTL1 block,JMJD2A Tudor inh,PI5P4K alpha inh,BAZ2B block,HP1b binding inh,JMJD2E inh
CCCCOc1ccc(C2=NC(c3cccs3)=Nc3ccc(OC)cc3N2)cc1,/,40µM,/,?,.,/
CC1=C(C)C(=O)C(CCCCC#CCCCC#CCO)=C(C)C1=O,.,40µM,?,40µM,?,?
COc1ccc(CCN2CC(C(=O)Nc3cc(S(C)(=O)=O)ccc3Cl)CC2=O)cc1OC (configuration not stated),.,.,.,.,.,/
COC(=O)CCc1ccc(O)cc1,/,.,.,.,.,/
Cc1ccc2oc(C(=O)Nc3sc4c(c3C(=O)NCc3ccccc3)CCCC4)cc(=O)c2c1,/,.,/,.,.,/
CC(=O)NCc1ccc(S(=O)(=O)N2CCCN(C)CC2)cc1,/,25µM,.,.,.,/
Cc1ccc(C(=O)NCC(=O)OC(C(=O)Nc2cc(C(F)(F)F)ccc2Cl)c2ccccc2)cc1 (configuration not stated),/,.,/,/,/,/
O=C1OC(/C(=C\Nc2cc(Cl)ccc2O)[N+](=O)[O-])c2ccccc21 (configuration not stated),.,?,.,44.7µM,?,.
Brc1ccc(CN2CCc3nc(N4CCN(c5ncccn5)CC4)ncc3C2)cc1,/,45µM,/,50µM,.,/
Cc1ccc(C(=O)/C=C/c2cn(CC(O)CN3CCc4ccccc43)c3ccccc23)cc1 (configuration not stated),/,25µM,/,?,.,/
O=C(Nc1nc(-c2cccs2)cs1)C1=COCCO1,.,14µM,.,.,?,.
CCn1c(-c2ccco2)n[nH]c1=S,.,.[11.4 µM],.,.,.,?
CCn1c(C)cc(/C=C2\NC(=O)N(CC(=O)Nc3cccc(C)c3)C2=O)c1C,.,.,.,?,.,?
Cc1ccc(NC(=S)Nc2cccc3cnccc23)c(C)c1,.,.,.,.,.,?

# High-throughput results from PubChem BioAssay.
